# This is part of a sample that, as a whole, favours compounds with a hit. Of some 83,000 tested, about 20% had one in any assay.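 Testing used 96-well plates and a 48-hour single-concentration exposure. Example: -40 means 40% of the starting cells died.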 Values without a mark were called inactive. Calls of active or inactive are those of the source. Rule for the calls: active = growth percent below 10; inactive = the rest.
# Tested on: TK-10 renal
# Test: NCI-60 one-dose screen, 48 h (100 = growth as untreated, 0 = no growth, -100 = all killed)
# Conditions: 10 µM unless noted
row,SMILES,growth
1,O=S(=O)(NCCCNc1nccc(-c2[nH]c(-c3ccccc3)nc2-c2ccc(F)c(O)c2)n1)c1cccc2ccccc12,72.5%
2,CCc1cc(OC(=O)N2CCC(N3CCCCC3)CC2)ccc1Nc1cc(-c2ccc(-n3cccn3)cc2)[nH]n1,95.7%
3,O=C(COc1ccc(/C=C2\C(=O)Nc3ccc(F)cc32)cc1)Nc1ccccc1,118%
4,CC1=C(C)C(=O)C(Nc2cccc(C(=O)OC(C)(C)C)c2)=CC1=O,125%
5,Cn1cc(-c2nnc(N)nc2-c2c[nH]c3ccc(F)cc23)c2cc(Br)ccc21,61.5%
6,Cn1c(SCC(=O)c2ccc(F)cc2)nc2ccccc2c1=O,120%
7,CN1CCN(c2ccc(Nc3nc(NCCCNS(=O)(=O)c4cccc5ccccc45)c4sccc4n3)cc2)CC1,-40.6% (active)
8,CCCCCC[n+]1ccc(SCC(=O)n2ccc3ccccc32)c2ccccc21,108%
9,COc1ccc(-c2cc(-c3ccc(N(C)C)cc3)n3c(n2)nc2ccccc23)cc1,40.9%
10,CC(=O)N(O)CCCCCNC(=O)CCC(=O)N(O)CCCCCNC(=O)CCC(=O)N(O)CCCCCN(CCCCCCCCCC[P+](c1ccccc1)(c1ccccc1)c1ccccc1)CCCCCCCCCC[P+](c1ccccc1)(c1ccccc1)c1ccccc1,26.5%
11,CC1=C(C)C(=O)C(Nc2ccc3c(c2)OCCO3)=C(Br)C1=O,135%
12,COc1ccc2c(c1)C=CC1(O2)Oc2ccc(OC)cc2C=C1C (configuration not stated),98%

# Reference: PubChem BioAssay (NCI)
